Source: the supplement of paper PMC7724964
± gives the standard deviation of the averaged measurements.

Molecular target: T1, BTN1A1 285-479 SPRY (domain begin residue: 285, domain end residue: 479), Q13410
T1 chain: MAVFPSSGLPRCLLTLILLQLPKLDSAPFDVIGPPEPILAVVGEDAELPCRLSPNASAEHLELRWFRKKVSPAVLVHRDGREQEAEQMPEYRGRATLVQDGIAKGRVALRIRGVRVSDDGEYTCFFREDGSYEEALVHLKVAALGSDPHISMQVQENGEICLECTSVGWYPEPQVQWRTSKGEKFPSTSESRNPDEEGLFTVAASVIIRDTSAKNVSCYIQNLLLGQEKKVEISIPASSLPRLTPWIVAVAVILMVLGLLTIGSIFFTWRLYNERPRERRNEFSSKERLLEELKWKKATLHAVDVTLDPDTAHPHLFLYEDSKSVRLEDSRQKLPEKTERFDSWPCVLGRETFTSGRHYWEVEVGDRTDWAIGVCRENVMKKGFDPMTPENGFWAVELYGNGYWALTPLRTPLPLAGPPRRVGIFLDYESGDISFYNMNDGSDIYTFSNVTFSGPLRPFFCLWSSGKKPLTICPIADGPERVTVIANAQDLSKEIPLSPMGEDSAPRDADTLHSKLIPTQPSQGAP
Experiment: phage ELISA signal ratio (GST-PRM binding over GST background); higher = stronger binding of peptide-phage to the PRM
Method: (§1)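 Phage-displayed random hexadecapeptides (Cys-free, flanked by invariant Gly linkers, fused to the M13 P8 major coat protein) were selected over 5 rounds against GST-fused human PRM domains. Individual clones from rounds 4-5 were tested by phage ELISA, and positive clones binding the target but not GST were sequenced. Values are the ELISA signal ratio of target over background (GST); the background signal is given separately.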

Row | Binder | phage ELISA signal ratio
1 | QTWQERQAMMMHMMQW | 15.7
2 | VDGWWIARSEHLMQMA | 11.9
3 | GWWQSREYYMQDLMAS | 5.49
4 | FEQHWMQKQMAVRQIV | 13.6
5 | LSSLETYKNHGLMFMF | 22.5

Molecular target: T2, ALDOA 1-364 Glycolytic (domain begin residue: 1, domain end residue: 364), P04075
T2 chain: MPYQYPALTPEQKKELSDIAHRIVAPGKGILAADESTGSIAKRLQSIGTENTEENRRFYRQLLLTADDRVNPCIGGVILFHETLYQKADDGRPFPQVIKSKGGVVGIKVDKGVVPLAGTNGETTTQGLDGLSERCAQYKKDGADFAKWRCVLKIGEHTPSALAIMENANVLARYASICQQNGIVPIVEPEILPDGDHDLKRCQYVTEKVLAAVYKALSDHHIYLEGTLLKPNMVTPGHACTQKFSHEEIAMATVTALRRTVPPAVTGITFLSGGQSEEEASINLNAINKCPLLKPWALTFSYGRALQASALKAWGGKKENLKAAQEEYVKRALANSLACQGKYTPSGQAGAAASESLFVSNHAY
Experiment: as above
Method: as §1

Row | Binder | phage ELISA signal ratio
6 | VQWQERYTDYTFENVT | 24.7
7 | WVQDTWGEGWSYTVQE | 20.2
8 | WVYENGEWEWTFPPSA | 17.8

Molecular target: T3, CAPNS1 1-268 EF-hand_8+EF-hand_5 (domain begin residue: 1, domain end residue: 268), P04632
T3 chain: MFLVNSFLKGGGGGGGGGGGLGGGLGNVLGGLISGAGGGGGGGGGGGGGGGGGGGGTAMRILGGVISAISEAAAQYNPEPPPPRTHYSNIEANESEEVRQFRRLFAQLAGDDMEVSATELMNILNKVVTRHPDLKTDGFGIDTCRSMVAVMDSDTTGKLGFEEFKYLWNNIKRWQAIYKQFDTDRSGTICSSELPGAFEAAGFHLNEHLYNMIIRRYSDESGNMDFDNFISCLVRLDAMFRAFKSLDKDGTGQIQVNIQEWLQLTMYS
Experiment: as above
Method: as §1

Row | Binder | phage ELISA signal ratio
9 | YQQDLVDFLWNDLYAF | 22.7

Molecular target: T4, ARFGEF2 639-829 Sec7 (domain begin residue: 639, domain end residue: 829), Q9Y6D5
T4 chain: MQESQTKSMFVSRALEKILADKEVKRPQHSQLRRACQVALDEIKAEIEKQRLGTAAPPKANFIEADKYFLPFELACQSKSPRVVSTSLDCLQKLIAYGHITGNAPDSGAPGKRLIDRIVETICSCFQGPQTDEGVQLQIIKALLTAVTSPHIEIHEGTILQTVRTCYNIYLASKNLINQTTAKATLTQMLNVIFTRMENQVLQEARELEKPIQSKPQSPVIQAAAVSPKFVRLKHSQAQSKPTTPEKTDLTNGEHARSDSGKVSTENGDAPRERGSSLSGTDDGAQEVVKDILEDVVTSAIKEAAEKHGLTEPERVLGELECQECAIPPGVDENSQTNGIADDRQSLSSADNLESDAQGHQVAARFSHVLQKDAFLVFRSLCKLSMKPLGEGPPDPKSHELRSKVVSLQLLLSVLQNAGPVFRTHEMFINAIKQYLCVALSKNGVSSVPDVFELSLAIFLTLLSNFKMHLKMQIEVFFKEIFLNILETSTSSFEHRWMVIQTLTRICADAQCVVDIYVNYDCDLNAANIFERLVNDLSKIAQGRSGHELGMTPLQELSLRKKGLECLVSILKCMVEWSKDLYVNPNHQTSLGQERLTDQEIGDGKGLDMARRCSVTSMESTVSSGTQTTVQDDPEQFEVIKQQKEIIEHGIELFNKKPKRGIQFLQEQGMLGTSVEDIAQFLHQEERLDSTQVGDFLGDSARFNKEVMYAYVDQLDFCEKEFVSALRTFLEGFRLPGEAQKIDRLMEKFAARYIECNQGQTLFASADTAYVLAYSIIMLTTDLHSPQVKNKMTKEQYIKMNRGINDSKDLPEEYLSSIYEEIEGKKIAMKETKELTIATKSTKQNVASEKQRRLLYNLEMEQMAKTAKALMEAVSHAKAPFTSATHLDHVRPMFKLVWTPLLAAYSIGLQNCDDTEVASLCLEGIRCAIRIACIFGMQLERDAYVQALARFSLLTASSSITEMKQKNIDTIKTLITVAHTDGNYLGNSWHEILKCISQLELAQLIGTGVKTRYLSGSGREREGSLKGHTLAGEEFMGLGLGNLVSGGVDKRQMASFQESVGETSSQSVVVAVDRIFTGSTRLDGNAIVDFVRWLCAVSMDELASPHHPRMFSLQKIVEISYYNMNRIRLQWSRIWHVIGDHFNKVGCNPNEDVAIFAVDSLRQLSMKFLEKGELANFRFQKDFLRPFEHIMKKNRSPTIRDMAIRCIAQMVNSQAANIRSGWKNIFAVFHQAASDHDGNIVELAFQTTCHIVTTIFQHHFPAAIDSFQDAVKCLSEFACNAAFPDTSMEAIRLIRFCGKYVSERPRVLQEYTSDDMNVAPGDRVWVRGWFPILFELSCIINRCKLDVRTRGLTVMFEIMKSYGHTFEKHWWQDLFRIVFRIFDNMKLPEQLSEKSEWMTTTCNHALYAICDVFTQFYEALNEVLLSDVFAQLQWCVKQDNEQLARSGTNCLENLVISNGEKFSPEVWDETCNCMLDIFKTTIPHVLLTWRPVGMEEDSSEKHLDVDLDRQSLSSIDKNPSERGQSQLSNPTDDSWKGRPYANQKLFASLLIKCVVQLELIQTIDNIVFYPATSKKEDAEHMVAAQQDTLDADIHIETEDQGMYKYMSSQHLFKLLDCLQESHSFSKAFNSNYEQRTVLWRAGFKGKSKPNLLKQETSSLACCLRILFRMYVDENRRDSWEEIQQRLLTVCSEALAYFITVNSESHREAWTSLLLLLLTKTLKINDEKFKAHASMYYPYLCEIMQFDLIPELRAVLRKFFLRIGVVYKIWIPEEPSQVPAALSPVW
Experiment: as above
Method: as §1

Row | Binder | phage ELISA signal ratio
10 | NEGERLWAVLKLWHEE | 18.6
11 | QITMQQYVELWHAAKS | 24.1

molecular target: CBX3 109-173 Chromo_shadow (domain begin residue: 109, domain end residue: 173), Q13185; experiment: as above
Method: as §1

Chain of CBX3 109-173 Chromo_shadow (domain begin residue: 109, domain end residue: 173), Q13185 (Q13185 whole entry): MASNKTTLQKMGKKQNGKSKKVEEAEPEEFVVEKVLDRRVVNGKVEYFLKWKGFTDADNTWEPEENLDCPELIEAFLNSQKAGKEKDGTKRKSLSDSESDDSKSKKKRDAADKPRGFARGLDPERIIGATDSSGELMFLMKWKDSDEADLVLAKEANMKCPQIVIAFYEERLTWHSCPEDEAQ

Row | Binder | phage ELISA signal ratio
12 | IQKWMNFDDFATAVFH | 11.5
13 | NWLFLDPDYYNVHWPS | 3.29

molecular target: ARPC3 1-178 P21-Arc (domain begin residue: 1, domain end residue: 178), O15145; experiment: as above
Method: as §1

Row | Binder | phage ELISA signal ratio
14 | VPEWWWQGWDPHHVVE | 6.99

Molecular target: T5, ARID4A 568-634 Tudor-knot (domain begin residue: 568, domain end residue: 634), P29374
T5 chain: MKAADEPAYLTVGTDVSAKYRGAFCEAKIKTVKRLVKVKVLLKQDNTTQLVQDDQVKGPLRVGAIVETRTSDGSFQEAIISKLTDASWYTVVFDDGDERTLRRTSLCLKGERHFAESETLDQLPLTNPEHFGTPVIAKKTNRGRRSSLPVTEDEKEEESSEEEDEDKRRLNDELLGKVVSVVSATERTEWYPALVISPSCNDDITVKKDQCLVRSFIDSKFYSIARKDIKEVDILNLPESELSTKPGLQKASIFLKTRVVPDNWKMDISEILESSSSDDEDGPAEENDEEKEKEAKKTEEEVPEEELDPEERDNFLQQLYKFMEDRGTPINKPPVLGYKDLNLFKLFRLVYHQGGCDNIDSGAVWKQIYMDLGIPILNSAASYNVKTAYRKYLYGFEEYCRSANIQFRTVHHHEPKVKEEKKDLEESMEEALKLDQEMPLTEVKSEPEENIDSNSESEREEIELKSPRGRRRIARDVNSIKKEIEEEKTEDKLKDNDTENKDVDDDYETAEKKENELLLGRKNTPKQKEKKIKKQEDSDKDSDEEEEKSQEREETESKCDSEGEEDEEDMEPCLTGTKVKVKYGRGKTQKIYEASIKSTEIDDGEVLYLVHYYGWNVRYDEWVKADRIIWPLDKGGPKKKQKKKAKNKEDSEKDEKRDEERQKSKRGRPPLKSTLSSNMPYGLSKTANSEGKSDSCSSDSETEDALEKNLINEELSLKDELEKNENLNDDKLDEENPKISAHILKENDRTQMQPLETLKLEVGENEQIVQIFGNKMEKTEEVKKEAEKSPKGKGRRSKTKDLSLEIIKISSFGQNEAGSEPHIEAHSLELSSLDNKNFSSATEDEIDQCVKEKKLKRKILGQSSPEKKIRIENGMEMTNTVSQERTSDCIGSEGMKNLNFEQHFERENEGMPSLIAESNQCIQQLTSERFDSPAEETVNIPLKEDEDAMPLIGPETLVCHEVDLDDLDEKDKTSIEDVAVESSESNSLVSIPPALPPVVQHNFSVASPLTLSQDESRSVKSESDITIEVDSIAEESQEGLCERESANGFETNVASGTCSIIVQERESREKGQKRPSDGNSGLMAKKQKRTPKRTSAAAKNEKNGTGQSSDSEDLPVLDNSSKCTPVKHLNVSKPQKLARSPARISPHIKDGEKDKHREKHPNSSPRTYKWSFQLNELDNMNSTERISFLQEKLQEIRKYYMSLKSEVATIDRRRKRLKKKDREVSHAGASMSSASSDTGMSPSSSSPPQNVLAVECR
Experiment: as above
Method: as §1

Row | Binder | phage ELISA signal ratio
15 | HFIELMYDAPEMHMPW | 5.33 ± 1.7
16 | WVMPGMEELNIFENMF | 3.49

molecular target: KMT2C 1055-1137 PHD (domain begin residue: 1055, domain end residue: 1137); experiment: as above
Method: as §1

Row | Binder | phage ELISA signal ratio
17 | HFIELMYDAPEMHMPW | 6.76
